{"source": "the supplement of paper PMC6992640", "note": "± gives the standard deviation of the averaged measurements.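 Also: PDX cells carrying CMV promoter-driven luciferase, viability read as total photon flux per second by IVIS imaging following D-luciferin, vehicle control 0.1% DMSO.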"}
{"tested_on": "UCD52 (cells of a triple-negative basal-like breast cancer xenograft)", "assay": "cell viability (% of vehicle); higher = less cytotoxic", "settings": "10 µM; 72 h"}
{"smiles": "C=CC[C@@H]1/C=C(\\C)C[C@H](C)C[C@H](OC)[C@H]2O[C@@](O)(C(=O)C(=O)N3CCCC[C@H]3C(=O)O[C@H](/C(C)=C/[C@@H]3CC[C@@H](O)[C@H](OC)C3)[C@H](C)[C@@H](O)CC1=O)[C@H](C)C[C@@H]2OC", "note": "[Tacrolimus (FK506)]", "cell viability": "83.4 ± 4.2"}
{"smiles": "O=C1CCC(N2C(=O)c3ccccc3C2=O)C(=O)N1", "note": "(centres undefined) [Thalidomide]", "cell viability": "102 ± 4.3"}
{"smiles": "COc1cc2nc(N3CCN(C(=O)c4ccco4)CC3)nc(N)c2cc1OC.Cl", "note": "[Prazosin HCl]", "cell viability": "140 ± 7.2"}
{"smiles": "Oc1ccc(OC2CCCCO2)cc1", "note": "(centres undefined) [Deoxyarbutin]", "cell viability": "129 ± 4.3"}
{"smiles": "COc1ccccc1N1CCN(CCCNc2cc(=O)n(C)c(=O)n2C)CC1.Cl", "note": "[Urapidil HCl]", "cell viability": "97.6 ± 7.3"}
{"smiles": "O=C(O)CCC(=O)O.O=C(OC1CN2CCC1CC2)N1CCc2ccccc2C1c1ccccc1", "note": "(centres undefined) [Solifenacin succinate]", "cell viability": "57.36 ± 0.49"}
{"smiles": "COc1ccc(O)cc1", "note": "[Mequinol]", "cell viability": "71 ± 7.1"}
{"smiles": "CCC(CO)NCCNC(CC)CO.Cl.Cl", "note": "(centres undefined) [Ethambutol HCl]", "cell viability": "86.7 ± 3"}
{"smiles": "CC(NC(=O)C(O)C(C)C)C(=O)NC1C(=O)N(C)CCc2ccccc21", "note": "(centres undefined)", "cell viability": "81 ± 20"}
{"smiles": "CC12CCC3c4ccc(OC(=O)c5ccccc5)cc4CCC3C1CCC2O", "note": "(centres undefined) [Estradiol Benzoate]", "cell viability": "83.6 ± 14"}
{"smiles": "CC(CN1CC(=O)NC(=O)C1)N1CC(=O)NC(=O)C1.Cl", "note": "(centres undefined) [Dexrazoxane HCl (ICRF-187, ADR-529)]", "cell viability": "96.1 ± 14"}
{"smiles": "CCC1OC(=O)C(C)C(OC2CC(C)(OC)C(O)C(C)O2)C(C)C(OC2OC(C)CC(N(C)C)C2O)C(C)(O)CC(C)C2NC(COCCOC)OC(C2C)C1(C)O", "note": "(centres undefined) [Dirithromycin]", "cell viability": "81.8 ± 15"}
{"smiles": "Cc1nc2c([nH]1)CCN(C(=O)c1ccc(NC(=O)c3ccccc3-c3ccccc3)cc1)c1ccccc1-2.Cl", "note": "[Conivaptan HCl]", "cell viability": "71.7 ± 2.5"}
{"smiles": "COc1nc(C)nc(Cl)c1NC1=NCCN1", "note": "[Moxonidine]", "cell viability": "82.9 ± 13"}
{"smiles": "CC(=O)OCC(=O)NCCCOc1cccc(CN2CCCCC2)c1.Cl", "note": "[Roxatidine Acetate HCl]", "cell viability": "95.5 ± 9.9"}
{"smiles": "Clc1ccc2c(c1)C(N1CCNCC1)=Nc1ccccc1O2", "note": "[Amoxapine]", "cell viability": "100 ± 40"}
{"smiles": "CCCNS(=O)(=O)Nc1ncnc(OCCOc2ncc(Br)cn2)c1-c1ccc(Br)cc1", "note": "[Macitentan]", "cell viability": "75.383 ± 0.03"}
{"smiles": "OCC(O)C(O)C(O)CO", "note": "(centres undefined) [Xylitol]", "cell viability": "101 ± 7.7"}
{"smiles": "CCCc1ncc(C[n+]2ccccc2C)c(N)n1.Cl.[Cl-]", "note": "[Amprolium HCl]", "cell viability": "71.4 ± 27"}
{"smiles": "Cc1c(O)c(=O)ccn1C", "note": "[Deferiprone]", "cell viability": "85.8 ± 1.6"}
{"smiles": "NC(=O)N1c2ccccc2CC(=O)c2ccccc21", "note": "[Oxcarbazepine]", "cell viability": "99.59 ± 0.42"}
{"smiles": "CCC(C)C(=O)OC1CCC=C2C=CC(C)C(CCC3CC(O)CC(=O)O3)C21", "note": "(centres undefined) [Mevastatin]", "cell viability": "54.2 ± 10"}
{"smiles": "CC(=O)OC1(C(C)=O)CCC2C3CC(C)C4=CC(=O)CCC4(C)C3CCC21C", "note": "(centres undefined) [Medroxyprogesterone acetate]", "cell viability": "95 ± 3.6"}
{"smiles": "CNC(C)C1CCC(N)C(OC2C(N)CC(N)C(OC3OCC(C)(O)C(NC)C3O)C2O)O1.O=S(=O)(O)O", "note": "(centres undefined) [Gentamycin Sulfate]", "cell viability": "94.8 ± 20"}
{"smiles": "COc1ccc(CC2c3cc(OC)c(OC)cc3CC[N+]2(C)CCC(=O)OCCCCCOC(=O)CC[N+]2(C)CCc3cc(OC)c(OC)cc3C2Cc2ccc(OC)c(OC)c2)cc1OC.O=S(=O)([O-])c1ccccc1.O=S(=O)([O-])c1ccccc1", "note": "(centres undefined) [Cisatracurium Besylate]", "cell viability": "119 ± 6.3"}
{"smiles": "NCCCCCC(=O)O", "note": "[(6-)ε-Aminocaproic acid]", "cell viability": "77.2 ± 5.2"}
{"smiles": "CC12CCC3=C4CCC(=O)C=C4CCC3C1CCC2(O)CC#N", "note": "(centres undefined) [Dienogest]", "cell viability": "92.3 ± 3.2"}
{"smiles": "COC(=O)Nc1nc2ccc(S(=O)c3ccccc3)cc2[nH]1", "note": "(centres undefined) [Oxfendazole]", "cell viability": "95.3 ± 8"}
{"smiles": "Cc1cn(C2CC(N=[N+]=[N-])C(CO)O2)c(=O)[nH]c1=O", "note": "(centres undefined) [Zidovudine]", "cell viability": "123 ± 16"}
{"smiles": "CCN(CCO)CCCC(C)Nc1ccnc2cc(Cl)ccc12.O=S(=O)(O)O", "note": "(centres undefined) [Hydroxychloroquine Sulfate]", "cell viability": "71.4 ± 3.8"}
{"smiles": "CC1(C)SC2C(NC(=O)C(N)c3ccccc3)C(=O)N2C1C(=O)[O-].[Na+]", "note": "(centres undefined) [Ampicillin]", "cell viability": "83.5 ± 3.9"}
{"smiles": "CC(O)(P(=O)(O)O)P(=O)(O)O", "note": "[Etidronate]", "cell viability": "75 ± 5.3"}
{"smiles": "CCCNC(C)C(=O)Nc1ccccc1C.Cl", "note": "(centres undefined) [Prilocaine hydrochloride]", "cell viability": "102 ± 16"}
{"smiles": "CN(C)CCC=C1c2ccccc2CCc2ccccc21.Cl", "note": "[Amitriptyline HCl]", "cell viability": "74.5 ± 4.4"}
{"smiles": "CN1CCC(=C2c3ccccc3CC(=O)c3sccc32)CC1.O=C(O)C=CC(=O)O", "note": "[Ketotifen Fumarate]", "cell viability": "95.4 ± 4.4"}
{"smiles": "CCOc1ccc2ccccc2c1C(=O)NC1C(=O)N2C1SC(C)(C)C2C(=O)[O-].O.[Na+]", "note": "(centres undefined) [Nafcillin Sodium]", "cell viability": "96.1 ± 8.5"}
{"smiles": "Nc1ccc(S(=O)(=O)c2ccc(N)cc2)cc1", "note": "[Dapsone]", "cell viability": "116 ± 4.3"}
{"smiles": "Nc1nc(=O)c2ncn(COC(CO)CO)c2[nH]1", "note": "[Ganciclovir]", "cell viability": "87.3 ± 5.8"}
{"smiles": "FC(F)(F)c1ccc(C=Cc2nc(COc3ccc(CCCCn4ccnn4)cc3)co2)cc1", "note": "[Mubritinib (TAK 165)]", "cell viability": "56.43 ± 0.074"}
